The values below come from PubChem BioAssay AID504727 (Broad Institute, 2011).

The source made the active and inactive calls.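 How the source made its calls: active means fitted half-maximal concentration AC50 at or below ten times the highest valid tested dose, with signal falling as DNA is displaced (actives reach about 34 µM in these data); inconclusive means flat fit at moderate signal loss, or poor fit quality; inactive means the rest, including signal rising instead of falling.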

This assay is described as follows: acridine orange-DNA binding displacement – biochemical, fluorescence polarization, cherry-picked samples, set 2, artefact control for KSHV LANA DNA-binding inhibitor project, dose response (AID 504727). As to conditions: series mostly up to 35 µM.
For `CCOC(=O)[C@H]1[C@H]2COc3cc(OC)ccc3[C@@H]2N2C(=O)CN(Cc3ccc(OC)cc3)C(=O)[C@@]12C`, the AC50 result was “inactive”.

`COC(=O)c1ccccc1OCC(=O)N1CCN(c2ccc(Cl)cc2)CC1`: the AC50 result was “inactive”.

With `Cn1nc(-c2ccccc2)c2nc3ccccc3nc21`, the AC50 was 35.8 µM (active).

Turning to `NC(=S)NN=Cc1ccc(-c2ccc(S(=O)(=O)Nc3ncccn3)cc2)o1`, the AC50 result is “inactive”.

As for `Cc1nc2c(=O)[nH]c(=S)[nH]c2[nH]c1=O`, the AC50 result was “inactive”.

As for `Cc1ccc(NC(=O)CN(C)C(=O)c2nn(C)c(=O)c3ccccc23)cc1`, the AC50 entry was “inactive”.

On to `COc1ccc(-c2n[nH]c(=S)n2-c2ccc(C)cc2)cc1`, for which the AC50 result is “inactive”.

On to `Cc1nn(Cc2c(F)c(F)c(F)c(F)c2F)c(C)c1NC(=O)c1ccnn1C`, for which the AC50 result is “inactive”.

For `O=C(Nc1ccc2c(c1)OCO2)N1CCCc2ccccc21`, the AC50 result is “inactive”.

For `CC[C@@]1(O)C(=O)OCc2c1cc1n(c2=O)Cc2cc3c(CN(C)C)c(O)ccc3nc2-1`, the AC50 is 3.8 µM (active).

Turning to `NC(=O)C1=NOC(CNc2ncc(C(F)(F)F)cc2Cl)C1` (stereo not drawn), the AC50 result is “inactive”.

For `Cc1noc(C)c1-c1nc(CSc2ccccc2)no1`, the AC50 entry was “inactive”.

Consider `O=C(O)CN1C(=O)/C(=C\c2cc(Br)ccc2OCc2ccc([N+](=O)[O-])cc2)SC1=S`, for which the AC50 entry is “inactive”.

As for `Cc1ccc(C(=O)O)cc1N1C(=O)c2cccc3c([N+](=O)[O-])ccc(c23)C1=O`, the AC50 entry was “inactive”.

As to `CC(C)(C)OC(=O)N1CCC[C@H]1c1nnc(SCc2cccc(Cl)c2)o1`, the AC50 result is “inactive”.

As for `CCOC(=O)C1=C(O)/C(=C/c2cc(C)n(-c3ccccc3)c2C)N=C1C`, the AC50 entry was “inactive”.

For the compound `CC1CC(C)CN(C(=O)c2ccc3ncsc3c2)C1` (stereo not drawn), the AC50 entry was “inactive”.

Take `O=C(O)Cc1ccc(N=Nc2c(O)c(C(=O)O)cc3ccccc23)cc1`: the AC50 result was “inactive”.

Turning to `CC(Sc1nc(-c2ccco2)nc2c1c(=O)n(C)c(=O)n2C)C(=O)O` (stereo not drawn), the AC50 entry was “inactive”.

Regarding `COc1ccc(Br)cc1CNC(=O)CCCc1cn(C)c2ccccc12`, the AC50 result was “inactive”.

On to `COC(=O)C1=C(N)OC2=C(C(=O)CCC2)C1c1cccs1` (stereo not drawn), for which the AC50 entry is “inactive”.

As for `Cn1cc(C(=O)c2ccc(Cl)cc2Cl)cc1C(=O)N/N=C(\N)COc1ccccc1`, the AC50 result is “inactive”.

Regarding `CNc1ccc2c3c(cccc13)C(=O)N(C)C2=O`, the AC50 was 0.872 µM (active).

As to `COCCCNc1c2c3c(cccc3[nH]c1=O)C(=O)c1ccccc1-2`, the AC50 was 0.63 µM (active).

Take `COc1cccc2c1NC(C(=O)O)C1CC=CC21` (stereo not drawn): the AC50 entry was “inactive”.

Turning to `O=C(O)c1cccc(-n2cccc2/C=C/[N+](=O)[O-])c1`, the AC50 entry is “inactive”.

As to `CC(Oc1ccccc1)c1nnc(N)s1` (stereo not drawn), the AC50 was 17.5 µM (active).

With `CS(=O)(=O)Nc1nc2n(n1)C(c1ccccc1)C=C(c1ccc(Br)cc1)N2` (stereo not drawn), the AC50 was 18 µM (active).

On to `Brc1ccc(-c2noc(COc3ccc4c(c3)CCC4)n2)o1`, for which the AC50 result is “inactive”.

Take `CN(C)CCCNC(=O)c1ccccc1Oc1ccccc1`: the AC50 result is “inactive”.

In the case of `O=C(O)C1C2C=CC(CC2)C1C(=O)O` (stereo not drawn), the AC50 entry is “inactive”.

Consider `Nc1nc(C(F)(F)F)cc(=O)[nH]1`, for which the AC50 entry was “inactive”.

Take `CCN(CC)c1ccc2cc(S(=O)(=O)c3ccc(Cl)cc3)c(=O)oc2c1`: the AC50 is 6.87 µM (active).

On to `Cc1c(C#N)c(=O)c(-[n+]2ccccc2)c([S-])n1-c1ccc(Cl)cc1`, for which the AC50 entry is “inactive”.

Consider `CCN(Cc1ccccc1)C(=O)c1cccc(S(=O)(=O)N2CCN(Cc3ccccc3)CC2)c1`, for which the AC50 entry was “inactive”.

In the case of `CCn1c(=O)c(C(=O)NCCN2CCCCC2)c(O)c2ccccc21`, the AC50 entry was “inactive”.

Regarding `O=C(O)c1ccc2c(c1)[C@@H]1C=CC[C@@H]1[C@H](c1ccccn1)N2`, the AC50 entry was “inactive”.

Consider `S=c1c2c(nc3nc[nH]n13)CCC2`, for which the AC50 result is “inactive”.
